From PubChem BioAssay AID588342 (National Center for Advancing Translational Sciences (NCATS), 2011) come the findings set out here.

The structures appear in SMILES notation. Among all 360,000 compounds or so, about 25,000 (6.9%) were called active. Roughly 9% stayed inconclusive and do not appear here. Only a selection was taken, and actives are over-represented in it overall. A number with no mark means an inactive call. Calls follow the shape of the dose curve; as a rule, active = well fitted inhibition curve with a large enough effect; inconclusive = small, poorly fitted or top-dose-only effect; inactive = flat fitted curve, though single readings scatter.
Potency is read from the fitted curve at half-maximal effect.

The target of the test is Luciferin 4-monooxygenase (Photinus pyralis) (UniProt P08659). In words: qHTS profiling assay for firefly luciferase inhibitor/activator using purifed enzyme and Km concentrations of substrates (counterscreen for miR-21 project). Also: nearly all actives have a fitted effect of over 55% in size.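 As to activity change, negative = inhibition: plate controls were vehicle for no effect and reference inhibitor for full effect.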 Particulars: purified FLuc, luminescence inhibition; series mostly up to 57.5 µM; activity change, negative = inhibition: at the top concentration. The method, boiled down: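 Purified P. pyralis luciferase (10nM final) with 10uM D-luciferin and 10uM ATP (Km levels) in 50mM Tris acetate pH 7.5, 10mM Mg acetate, 0.01% Tween-20, 0.05% BSA; qHTS 6-point titration, ~60 µM downward; luminescence read.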
Sequence of Luciferin 4-monooxygenase (Photinus pyralis) (P08659 whole entry, looked up): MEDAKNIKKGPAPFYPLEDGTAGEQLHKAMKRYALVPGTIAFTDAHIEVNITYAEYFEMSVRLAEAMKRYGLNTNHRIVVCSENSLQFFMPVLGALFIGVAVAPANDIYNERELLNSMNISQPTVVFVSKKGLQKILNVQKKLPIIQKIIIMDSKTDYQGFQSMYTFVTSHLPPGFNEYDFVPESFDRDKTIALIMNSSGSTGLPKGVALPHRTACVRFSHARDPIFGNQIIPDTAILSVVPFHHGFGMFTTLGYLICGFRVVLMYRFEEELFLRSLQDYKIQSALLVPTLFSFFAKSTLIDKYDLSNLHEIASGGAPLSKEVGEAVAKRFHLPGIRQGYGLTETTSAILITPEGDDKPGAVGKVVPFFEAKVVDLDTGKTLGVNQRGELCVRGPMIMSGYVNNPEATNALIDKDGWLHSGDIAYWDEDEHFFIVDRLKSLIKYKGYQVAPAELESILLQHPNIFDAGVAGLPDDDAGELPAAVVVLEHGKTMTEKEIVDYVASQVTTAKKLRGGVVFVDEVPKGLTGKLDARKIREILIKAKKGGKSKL
(In general: In qHTS, concentration-response curves come from the screen itself.)
For `COc1ccc(C(=O)N2CCCN(C)CC2)c(OC)c1`, the “activity change, negative = inhibition” value is 0.687%.

With `COc1ccccc1Nc1ncnc2c1oc1ccccc12`, the Potency is 13.5 µM (active).

`COc1ccc2nc(/N=C(\N)NC(=O)Nc3ccccc3)nc(C)c2c1`: the Potency was 26.9 µM (active).

Take `COc1ccc(C2CC(c3cccs3)=NN2c2nc(C)c(C(C)=O)s2)cc1OC` (configuration not stated): the “activity change, negative = inhibition” value is 2.84%.

Take `COc1ccc(CCNC(=O)CCc2ccccc2O)cc1OC`: the “activity change, negative = inhibition” value was 3.81%.

In the case of `COc1ccc(NC(=O)CSc2nc3ccccc3n2CC(=O)N2CCCCC2C)cc1` (configuration not stated), the “activity change, negative = inhibition” value is -2.28%.

`CCCCc1nn2c(=O)cc(COC(=O)c3cccc(NC(=O)COc4ccccc4)c3)nc2s1`: the “activity change, negative = inhibition” value was -7.88%.

In the case of `OCCN1CCN(C(=S)c2ccc(-c3ccccc3)cc2)CC1`, the “activity change, negative = inhibition” value is -14.4%.

Consider `CNC(=O)c1nnc(Cc2ccc(Cl)cc2)o1`, for which the “activity change, negative = inhibition” value is 3.86%.

On to `Cc1cc(C)c(NC(=O)c2oc3ccccc3c2COc2ccccc2)c(C)c1`, for which the “activity change, negative = inhibition” value was 0.145%.

In the case of `Cc1ccc(CSc2nc3[nH]ncc3c(=O)[nH]2)cc1`, the Potency was 13.5 µM (active).

For the compound `CC(Sc1nnc(-c2cccs2)n1C1CC1)C(=O)NCC1CCCO1` (configuration not stated), the “activity change, negative = inhibition” value was 4.14%.

For `COc1ccc(CCNC(=O)c2cnc3sc(N4CCCCCC4)nn3c2=O)cc1OC`, the “activity change, negative = inhibition” value was -0.514%.

In the case of `CNCC(O)CN1CCN(c2ccccc2OC)CC1` (configuration not stated), the “activity change, negative = inhibition” value was -0.912%.

With `Cc1ccc(-c2nc(CS(=O)(=O)CC(=O)NCc3ccccc3Cl)c(C)o2)cc1`, the “activity change, negative = inhibition” value was 2.41%.

For `Cc1ccc(S(=O)(=O)N(C)C)cc1NC(=O)c1ccccc1Br`, the “activity change, negative = inhibition” value was -3.56%.

Consider `Cc1nc(CNS(=O)(=O)c2cccnc2)cs1`, for which the “activity change, negative = inhibition” value was 0.166%.

Take `Cc1ccc(C(=O)O/N=C(\N)c2ccccn2)cc1Cl`: the Potency is 0.169 µM (active).

As for `Cc1ccc(-n2c(SCC(=O)N3c4ccccc4Sc4ccccc43)nnc2-c2ccncc2)cc1`, the “activity change, negative = inhibition” value is 0.549%.

Turning to `CCN1CCN(c2nc(Nc3cccc(F)c3)nc(N)c2[N+](=O)[O-])CC1`, the “activity change, negative = inhibition” value was -1.68%.

As for `O=C(OCC(=O)N1CCCCCC1)c1cnc(Cl)c(Cl)c1`, the “activity change, negative = inhibition” value was -4.72%.

With `CCOc1cc(/C=N/NC(=O)CN2CCCCC2)ccc1O`, the “activity change, negative = inhibition” value was 3.39%.

Turning to `CCn1c2ccccc2c2nnc(N3CCN(c4cc(C)ccc4C)CC3)nc21`, the “activity change, negative = inhibition” value is -2.96%.

Regarding `Cc1cccc(NC(=O)CN(c2ccc(C(C)C)cc2)S(=O)(=O)c2c(C)nn(C)c2C)c1C`, the “activity change, negative = inhibition” value was -8.68%.

For the compound `O=C(Nc1ccc(Cl)cn1)c1cnn2cccnc12`, the Potency was 7.57 µM (active).

As for `CC(=O)Nc1ccc(NC(=O)CSc2nnnn2C2CCCCC2)cc1`, the “activity change, negative = inhibition” value is 1.81%.

For `Nc1ccc(-c2nnc(-c3ccccc3)o2)cc1`, the Potency was 19 µM (active).

On to `C/C(=C\C(=O)c1cccnc1)Nc1ccc(C)c(C)c1`, for which the Potency is 6.75 µM (active).

With `CN1C(C(=O)NCc2ccco2)CC2Cn3c(nc4ccccc43)C21` (configuration not stated), the “activity change, negative = inhibition” value is -5.4%.

As for `Cc1ccc(CNC(=O)CCNS(=O)(=O)c2ccc3c(c2)oc(=O)n3C)cc1`, the “activity change, negative = inhibition” value is -3.82%.

In the case of `O=C(C1CC(=O)N(C2CCCC2)C1)N1CCN(c2cccc(C(F)(F)F)c2)CC1` (configuration not stated), the “activity change, negative = inhibition” value is 3.15%.

Consider `COc1ccccc1N1CCN(C(CNC(=O)C(=O)NCc2ccc(C)cc2)c2cccnc2)CC1` (configuration not stated), for which the “activity change, negative = inhibition” value is -12.7%.

On to `O=C(CN1C(=O)NC2(CCOc3ccccc32)C1=O)NCc1ccc(F)cc1` (configuration not stated), for which the “activity change, negative = inhibition” value is -2.17%.

Consider `CC1CCCC(NC(=O)c2cc(S(=O)(=O)N3CCCCC3)ccc2Cl)C1C` (configuration not stated), for which the “activity change, negative = inhibition” value is 2.31%.

Consider `CN(C(=O)CSc1nnc(-c2ccc3c(c2)OCO3)o1)C1CCS(=O)(=O)C1` (configuration not stated), for which the “activity change, negative = inhibition” value was -0.842%.

Consider `CCOC(=O)c1c(-c2ccc(OC)cc2)oc2ccc(OCc3ccc(C(=O)OC)cc3)cc12`, for which the “activity change, negative = inhibition” value was 3.13%.

Take `Cc1ccnc(NC(=O)c2ccoc2C)c1`: the Potency was 16.9 µM (active).

Take `Cc1ccc(S(=O)(=O)c2nnn3c2nc(N2CCN(c4ccccc4F)CC2)c2cc(Cl)ccc23)cc1C`: the “activity change, negative = inhibition” value was 3.15%.

Turning to `CCOC(=O)CCNC(=O)N1CCCC(C(=O)c2ccccc2SC)C1` (configuration not stated), the “activity change, negative = inhibition” value is -2.33%.

On to `CCc1ccc(NC(=O)c2cc(S(=O)(=O)NC3CCCCCC3)ccc2F)cc1`, for which the “activity change, negative = inhibition” value is -8.51%.

For `CC1CCC(NS(=O)(=O)c2ccc3c(c2)CC(=O)N3)CC1` (configuration not stated), the “activity change, negative = inhibition” value was 2.55%.

Take `Cc1ccc(S(=O)(=O)Nc2ccc3ncccc3c2)cc1`: the “activity change, negative = inhibition” value was -1.82%.

With `COc1ccc(/C=C2\SC(=O)N(CCC(=O)NCCCn3ccnc3)C2=O)cc1`, the Potency was 13.5 µM (active).

In the case of `CC(C)(C)C(=O)Nc1ccc(-c2cn3cccnc3n2)cc1`, the Potency is 7.57 µM (active).

With `Cc1ccc(NC(=O)Nc2nnc(-c3ccncc3)s2)cc1`, the “activity change, negative = inhibition” value is -1.13%.

As to `COc1cccc(C2C(C(=O)Nc3ccc(C)cc3C)=C(C)Nc3c(C(=O)Nc4ccccc4)cnn32)c1` (configuration not stated), the “activity change, negative = inhibition” value is -5.82%.

`O=C(CN1CCN(c2ccccc2O)CC1)NC(=O)NCc1ccccc1`: the “activity change, negative = inhibition” value was 12.3%.

For `Cc1cc(C)nc(N2CCC(C(=O)Nc3ccc4c(c3)OCCO4)CC2)n1`, the “activity change, negative = inhibition” value is -8.26%.

`Cc1cc(NC(=O)CCS(=O)(=O)c2ccc(F)cc2)no1`: the “activity change, negative = inhibition” value is 2.43%.

Consider `CCNS(=O)(=O)c1cc(-c2nnc(Nc3cccc(C(F)(F)F)c3)c3ccccc23)ccc1C`, for which the “activity change, negative = inhibition” value is 3.64%.

`CN(C(=O)COc1nnc(-c2cccs2)c(-c2cccs2)n1)c1ccccc1`: the “activity change, negative = inhibition” value was 2.3%.

On to `Cc1ccc(C(=O)NC(=S)Nc2ccccc2C)cc1`, for which the Potency is 19 µM (active).

Consider `CCOc1ccc(-c2n[nH]c3c2C(c2ccccc2OC)N(c2ccc(Br)cc2)C3=O)cc1` (configuration not stated), for which the “activity change, negative = inhibition” value was -5.87%.

Turning to `COc1cccc(C(=O)OCc2cc(=O)oc3c(C)c(C)ccc23)c1OC`, the Potency is 16.9 µM (active).

`Cc1cccc(Nc2nc(C)nc(N)c2S(=O)(=O)c2ccccc2)c1`: the “activity change, negative = inhibition” value is -1.97%.

For `N#Cc1ccc(OCC(=O)NC(=O)NC2CCS(=O)(=O)C2)cc1` (configuration not stated), the “activity change, negative = inhibition” value is -1.14%.

On to `O=C(/C=C/c1cccs1)NCc1cccnc1`, for which the “activity change, negative = inhibition” value is -0.859%.

In the case of `CC(NC(=O)COC(=O)c1cc(=O)[nH]c2ccccc12)c1ccccc1` (configuration not stated), the “activity change, negative = inhibition” value was -7.16%.

In the case of `COC(=O)c1ccccc1NS(=O)(=O)c1ccc2c(c1)CCCN2C(C)=O`, the “activity change, negative = inhibition” value was -13.4%.

With `O=C(Nc1cccc(F)c1)NC1CCCc2ccccc21` (configuration not stated), the “activity change, negative = inhibition” value is -1.61%.

As to `O=C1/C(=C/c2ccc(F)cc2)SC(=S)N1NS(=O)(=O)c1ccccc1`, the “activity change, negative = inhibition” value was -13.4%.

In the case of `CCC1CCCCN1C(=O)Cn1c(=O)n(CCCCCC(=O)NCc2ccccc2)c(=O)c2sccc21` (configuration not stated), the “activity change, negative = inhibition” value is -16.2%.
